CHX counter: counter-screen for Shiga toxin inhibitors: cycloheximide protein synthesis inhibition; max response, %; cell reporter, cycloheximide protein synthesis inhibition counterscreen; 300,000 tested, 12% active; AID 2314; in the data active = max response mostly above about 13%, no sharp cut-off; inactive = mostly below about 14%; note: read at 38.3 µM for the half of the compounds with a filed dose; 0% is about no effect
MARV entry inh: blocks Marburg virus binding to or entry into cells; Marburg virus pseudotyped entry inhibition, cell reporter; Potency, µM (titrated, usually from 37.8 µM), without a hit: top-dose activity change, negative = inhibition, hits mostly inhibitors; 300,000 tested, 1.8% active; AID 540276; calls by dose curve; tested in HEK293 cells; note: potency is the fitted concentration of half-maximal effect; % is set by controls: 0 for no effect and ±100 for the full control effect
HCV inhibitor: HCV inhibition | 340,000 tested, 3.4% active | Potency, µM (doses to about 41.8 µM), for the others: top-dose activity change, negative = inhibition, most hits filed as inhibitors | AID 651820 | Huh7.5.1 HCVcc-Cre infection, luciferase reporter, 44 h; note: potency is the fitted concentration of half-maximal effect; % is set by controls: 0 for no effect and ±100 for the full control effect
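A cell-based infection assay in which seeded cells (1,000 per well) receive test compound after 4 h, are inoculated with HCVcc-Cre at approximately 0.5 moi, and are incubated 44 h before luminescence detection.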
Lassa entry inh: Lassa virus entry inhibition; Lassa virus pseudotype entry inhibition, cell reporter; Potency, µM (titrated, usually from 37.9 µM), inactives show at the top dose activity change, negative = inhibition, actives largely listed as inhibitors; 300,000 tested, 1.2% active; AID 540256; calls by dose curve; tested in HEK293 cells; note: potency is the fitted concentration of half-maximal effect; % is set by controls: 0 for no effect and ±100 for the full control effect; nearly all actives have a fitted effect of over 50% in size
Shiga toxin inh: inhibitors of Shiga toxin in Vero cells. Vero cells, Shiga toxin protein synthesis inhibition reporter. inhibition, % at 38.7 µM. 290,000 tested, 9.2% active; in the data active = inhibition mostly above about 28%, no sharp cut-off; inactive = mostly below about 43%; note: 0% is about no effect
FMDV antiviral: foot and mouth disease virus antiviral activity; FMDV antiviral cell-based qHTS; Potency, µM (highest dose often 57.9 µM), for inactives: at the top dose activity change, negative = inhibition, hits mostly inhibitors; 410,000 tested, 1.2% active; calls by dose curve; tested in HEK293T cells; note: read-out not given here; potency is the fitted concentration of half-maximal effect; % is set by controls: 0 for no effect and ±100 for the full control effect; nearly all actives have a fitted effect of over 45% in size
HCV confirm: HCV inhibition, cherry-pick confirmation; shares compounds with HCV inhibitor; HCVcc-Cre infectious virus cell assay, luciferase, inhibition; Potency, µM (doses to about 41.8 µM), for inactives: top-dose activity, negative = inhibition, actives largely listed as inhibitors; 640 tested, 78% active; note: potency is the fitted concentration of half-maximal effect; nearly all actives have a fitted effect of over 80% in size
HCV host tox: counter-screen for HCV inhibitors: host cell cytotoxicity | AID 720576 | shares compounds with HCV inhibitor | Potency, µM (titrated, usually from 41.8 µM), inactives show top-dose activity change, negative = cytotoxicity, actives largely listed as inhibitors | HCV host cell line cytotoxicity counterscreen | 640 tested, 22% active;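 note: potency is the fitted concentration of half-maximal effect; 44 h compound exposure; % is set by controls: 0 for no effect and ±100 for the full control effect; nearly all actives have a fitted effect of over 55% in size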
* marks the source's active call; other numbers are inactive results; ? = inconclusive; nt = no result shown; [ ] = remark or other dose. Compounds with a hit are over-represented: about 13% of the library has one in this group of screens. Unless noted, calls come from the whole dose curve; as a rule, active = well fitted curve in the direction sought with a large enough effect; inconclusive = small, poorly fitted or top-dose-only effect, or another doubt; inactive = no such curve, though single readings can be large; an effect the other way counts as inactive or inconclusive.

SMILES	CHX counter	MARV entry inh	HCV inhibitor	Lassa entry inh	Shiga toxin inh	FMDV antiviral	HCV confirm	HCV host tox
Cc1cc(OCC(=O)N(C)c2ccccc2)cc2c1C(=O)CC(C)(C)O2	11.7	-20.3%[46.1 µM]	?	?	19.9	-1.7%	nt	nt
Cc1ccccc1Oc1nc(-c2ccccn2)nc2ccccc12	39.3*	?	7.94µM*	?	46.5*	-8.9%	11.2µM*	?
CCn1cc(/C=C/c2cc[n+](C)cc2)c2ccccc21	-2.1	nt	2.51µM*	nt	22.4	-22.5%	1.77µM*	3.96µM*
COC(=O)C1=C(c2ccc(-c3ccccc3)c(F)c2)C[C@@H]2CC[C@H]1N2C(=O)NCc1cccc2ccccc12	nt	nt	?	nt	nt	-18.9%	11.2µM*	44.0%
Cc1ccc(C2=NCCn3c2c2ccc([N+](=O)[O-])cc2[n+]3[O-])cc1	nt	nt	?	nt	nt	45.0%	22.3µM*	30.3%
Cc1nn(Cc2c(F)c(F)c(F)c(F)c2F)c(C)c1NC(=O)c1ccc(COc2ccc(F)cc2)o1	-0.8	3.66µM*	2µM*	-21.9%	-14.2	?	14.1µM*	-23.2%
CNCCOc1ccc(Cl)c(Cl)c1	-1.9	?	?	-41.8%[46.1 µM]	16.4	-10.5%	-17.5%	42.9%
CCCC#Cc1ccc2c(c1)COc1c3ccccc3nn1-2	nt	nt	-2.1%	nt	nt	19.9%	nt	nt
COC(=O)N/N=C/c1cc(Cl)cc(Cl)c1OCc1ccccc1F	1.3	?	11.6%	-3.8%	4.7	?	nt	nt
COc1ccc(-c2nc(CN3CCN(c4ncnc5ccccc45)CC3)c(C)o2)c(OC)c1	-4.4	14.6µM*	5.01µM*	?	16.6	20µM*	4.99µM*	7.91µM*
C[C@@H]1C[C@H]2[C@@H]3CCC4=CC(=O)C=C[C@]4(C)[C@@]3(F)[C@@H](O)C[C@]2(C)[C@H]1C(=O)CO	-2.2	-0.2%	5.0%[8.37 µM]	-22.0%	-12.7	-21.7%	nt	nt
CCN(CC)C(=O)[C@H]1C[C@H](CC(=O)NCCCN(C)C)C(=O)N2CCc3c([nH]c4cc(CCC(=O)N(C)C)ccc34)[C@]12C	nt	nt	2.1%	nt	nt	5.5%	nt	nt
Clc1cccc(-c2sc(Nc3ccccc3)n[n+]2-c2ccccc2)c1Cl	-0.5	nt	?	nt	-2.7	6.3%	nt	nt
CC1(C)CC(=O)c2c(O)cc(OCC(=O)Nc3ccc(CCO)cc3)cc2O1	15.5*	nt	5.01µM*	nt	15.9	0.0%	14.1µM*	15.1%
Clc1ccc(OCCCN2CCCC2)cc1Cl	-4.3	?	?	?	4.4	-5.1%	nt	nt
COc1ccc(OC)c(NC(=O)[C@@]2(CC(=O)O)CC(/C=C/c3ccccc3)=NO2)c1	-3.0	27.8%[46.1 µM]	5.4%	26.4%[46.1 µM]	1.0	8.8%	nt	nt
O=C(CCc1nnc2n(Cc3ccc(Cl)cc3)c(=O)c3ccccc3n12)N1CCN(c2ccccn2)CC1	-1.7	-10.1%[46.1 µM]	3.55µM*	-0.9%[46.1 µM]	-2.8	?	3.96µM*	47.6%
Cc1ccc(-n2nnnc2SCC(=O)Nc2ccc3c(c2)OCCO3)cc1C	6.7	?	-12.7%	8.0%	9.2	-4.5%	nt	nt
COc1ccc(-c2ccc(SCC(=O)NCc3ccc4c(c3)OCO4)nn2)cc1OC	21.0	?	2.82µM*	?	33.3	-26.1%	-24.9%	-9.1%
CN1CCN(C(=O)C2CCC(C)(C(=O)O)C2(C)C)CC1 (configuration not stated)	0.4	22.4%[46.1 µM]	5.2%	27.9%	12.1	-11.1%	nt	nt
O=C1CN(C(=O)/C=C/c2ccc(Cl)cc2)c2ccccc2N1	12.8	?	?	?	13.0	-11.1%	nt	nt
Cc1[nH]nc(NCCO)c1[N+](=O)[O-]	0.6	-11.1%	2.7%	18.7%	-5.1	-0.1%	nt	nt
O=C(CS(=O)(=O)c1ccccc1)Nc1ccccn1	-2.6	4.0%	-4.1%	-1.3%	-20.5	11.8%	nt	nt
CC(=O)N[C@@H](CSC/C=C(\C)CCC=C(C)C)C(=O)O	nt	nt	nt	nt	nt	3.2%[6.7 µM]	nt	nt
Cc1ccc(CSc2nccc(-c3c(C)nc4ccccn34)n2)cc1	1.4	nt	5.62µM*	nt	-5.2	?	25µM*	-44.1%
COCCCNC(=O)C[C@H]1C[C@H](C(=O)N2CCOCC2)[C@@]2(CCC3CCCC3)c3[nH]c4cc(-c5ccco5)ccc4c3CCN2C1=O	nt	nt	-7.7%	nt	nt	-1.5%	nt	nt
CCc1ccc(NC(=O)CSc2n[nH]c(C)c2[N+](=O)[O-])cc1	1.1	0.1%	-0.9%	-5.9%	1.0	-15.6%	nt	nt

Bioassay records deposited in PubChem BioAssay by National Center for Advancing Translational Sciences (NCATS).
